Results reported in publication PMC5700166.
Substitutions are numbered along the chain they refer to.

Columns and labels:
Assay in all cases: protein-binding microarray (PBM); PBM: ~300 nM protein, 6 mM HEPES pH 7.8, 80 mM KCl, 0.5 mM EDTA, 0.5 mM EGTA, 6% glycerol, 35 ng/ul poly-dIdC, 1% milk, 1 h, room temperature; Ap Aiptasia and Nv Nematostella (sea anemones) / Co Capsaspora / Aq Amphimedon (sponge) / Dm Drosophila / Hu human; RHD is the Rel homology domain; high values mean tight binding
Conditions in all cases: dsDNA, one strand shown
GST-Ap-NF-kB RHD = target: T1, GST-Ap-NF-kB RHD (Exaiptasia pallida (Aiptasia), UniProt A0A913YAJ5 2-422)
T1 sequence: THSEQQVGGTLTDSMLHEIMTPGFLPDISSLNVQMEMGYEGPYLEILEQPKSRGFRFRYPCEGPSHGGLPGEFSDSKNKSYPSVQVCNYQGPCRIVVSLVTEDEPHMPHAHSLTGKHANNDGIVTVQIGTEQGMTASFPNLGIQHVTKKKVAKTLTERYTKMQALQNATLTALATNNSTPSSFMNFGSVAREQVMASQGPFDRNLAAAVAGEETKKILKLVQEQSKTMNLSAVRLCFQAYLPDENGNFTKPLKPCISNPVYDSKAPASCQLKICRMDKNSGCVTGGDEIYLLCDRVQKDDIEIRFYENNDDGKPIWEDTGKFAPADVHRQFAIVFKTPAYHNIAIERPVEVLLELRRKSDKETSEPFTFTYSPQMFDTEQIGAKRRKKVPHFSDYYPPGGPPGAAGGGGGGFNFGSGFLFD

[1] = target: T2, GST-Nv-NF-kB (Cys allele) (Nematostella vectensis, UniProt E5G601 2-411)
T2 sequence: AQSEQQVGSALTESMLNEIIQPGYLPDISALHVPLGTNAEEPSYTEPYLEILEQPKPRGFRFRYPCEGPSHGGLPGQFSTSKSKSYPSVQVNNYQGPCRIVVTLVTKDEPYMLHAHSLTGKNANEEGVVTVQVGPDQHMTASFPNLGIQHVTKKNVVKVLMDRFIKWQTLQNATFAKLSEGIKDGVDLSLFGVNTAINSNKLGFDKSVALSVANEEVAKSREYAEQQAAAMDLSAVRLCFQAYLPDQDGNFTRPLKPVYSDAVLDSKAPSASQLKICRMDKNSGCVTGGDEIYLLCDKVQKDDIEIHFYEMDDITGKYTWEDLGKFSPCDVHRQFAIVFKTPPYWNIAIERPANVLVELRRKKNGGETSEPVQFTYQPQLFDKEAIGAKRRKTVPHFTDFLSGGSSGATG

[2] = target: T3, GST-Nv-NF-kB (Ser allele) (Nematostella vectensis, UniProt A7UNT2 2-411)
T3 sequence: T2 sequence with Q21R, C66S, S207N, E215Q, V217A, E225K, A268E, D399E

GST-Co-NF-kB = target: T4, GST-Co-NF-kB (Capsaspora owczarzaki, UniProt F1ARL5 200-546)
T4 sequence: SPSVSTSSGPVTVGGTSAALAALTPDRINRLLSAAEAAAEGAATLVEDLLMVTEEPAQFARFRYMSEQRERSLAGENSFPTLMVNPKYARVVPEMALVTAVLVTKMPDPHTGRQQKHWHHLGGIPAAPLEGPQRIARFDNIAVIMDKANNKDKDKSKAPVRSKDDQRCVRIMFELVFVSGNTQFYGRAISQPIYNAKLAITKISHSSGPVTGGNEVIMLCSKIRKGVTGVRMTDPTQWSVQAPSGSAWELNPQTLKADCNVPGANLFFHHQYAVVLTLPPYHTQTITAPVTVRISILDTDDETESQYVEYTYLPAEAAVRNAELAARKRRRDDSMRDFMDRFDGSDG

GST-Dm-Relish = target: T5, GST-Dm-Relish (Drosophila melanogaster, UniProt Q94527 99-473)
T5 sequence: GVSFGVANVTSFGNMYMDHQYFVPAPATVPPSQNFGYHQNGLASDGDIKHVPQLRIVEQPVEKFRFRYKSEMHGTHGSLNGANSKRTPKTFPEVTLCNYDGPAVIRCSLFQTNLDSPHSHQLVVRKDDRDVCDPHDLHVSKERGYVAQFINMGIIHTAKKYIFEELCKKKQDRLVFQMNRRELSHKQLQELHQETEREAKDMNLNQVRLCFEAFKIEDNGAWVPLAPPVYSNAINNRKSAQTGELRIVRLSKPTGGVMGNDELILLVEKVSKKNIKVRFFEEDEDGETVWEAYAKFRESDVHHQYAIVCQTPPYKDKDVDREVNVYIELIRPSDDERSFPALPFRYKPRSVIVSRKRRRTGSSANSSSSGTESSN

GST-Aq-NF-kB = target: T6, GST-Aq-NF-kB (Amphimedon queenslandica, UniProt A9Y5G7 2-389)
T6 sequence: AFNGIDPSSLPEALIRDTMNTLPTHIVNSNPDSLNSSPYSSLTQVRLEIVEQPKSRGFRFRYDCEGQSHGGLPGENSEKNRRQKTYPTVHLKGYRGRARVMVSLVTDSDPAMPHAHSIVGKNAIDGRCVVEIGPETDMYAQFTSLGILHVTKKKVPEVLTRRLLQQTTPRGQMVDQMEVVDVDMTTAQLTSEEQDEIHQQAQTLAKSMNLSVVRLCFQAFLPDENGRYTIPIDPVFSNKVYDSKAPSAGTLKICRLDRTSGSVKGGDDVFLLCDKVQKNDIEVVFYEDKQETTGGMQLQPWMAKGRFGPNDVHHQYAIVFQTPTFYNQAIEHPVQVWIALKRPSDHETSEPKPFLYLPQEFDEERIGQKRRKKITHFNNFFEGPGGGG

GST-Hu-p50 = GST-Hu-p50 (Homo sapiens, UniProt P19838 7-356)
Sequence of GST-Hu-p50 (P19838 7-356): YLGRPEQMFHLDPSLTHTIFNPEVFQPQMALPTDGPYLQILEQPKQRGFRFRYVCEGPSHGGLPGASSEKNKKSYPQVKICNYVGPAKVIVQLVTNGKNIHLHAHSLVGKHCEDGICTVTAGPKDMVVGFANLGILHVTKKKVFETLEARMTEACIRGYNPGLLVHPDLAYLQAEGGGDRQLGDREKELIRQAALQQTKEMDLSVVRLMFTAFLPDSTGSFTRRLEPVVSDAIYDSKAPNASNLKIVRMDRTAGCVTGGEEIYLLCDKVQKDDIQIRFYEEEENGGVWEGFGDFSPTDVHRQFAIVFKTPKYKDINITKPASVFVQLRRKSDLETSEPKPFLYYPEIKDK

CCGATTAACATCAGGGGGTCCACTGATGTTAATCGGGTCTTGATTCGCTTGACGCTGCTG
binding signal (GST-Ap-NF-kB RHD): 4.33 z-score
binding signal [1]: 2.44 z-score
binding signal [2]: 2.96 z-score
binding signal (GST-Co-NF-kB): 1.99 z-score
binding signal (GST-Dm-Relish): 7.96 z-score
binding signal (GST-Aq-NF-kB): 4.83 z-score
binding signal (GST-Hu-p50): 3.28 z-score

CCGATTAACATCAGGGGAATTTATGATGTTAATCGGGTCTTGATTCGCTTGACGCTGCTG
binding signal (GST-Ap-NF-kB RHD): 9.91 z-score
binding signal [1]: 11.9 z-score
binding signal [2]: 12.9 z-score
binding signal (GST-Co-NF-kB): 8.16 z-score
binding signal (GST-Dm-Relish): 9.13 z-score
binding signal (GST-Aq-NF-kB): 8.72 z-score
binding signal (GST-Hu-p50): 7.75 z-score

CCGATTAACATCAAGGGTTTCCCTGATGTTAATCGGGTCTTGATTCGCTTGACGCTGCTG
binding signal (GST-Ap-NF-kB RHD): 4.12 z-score
binding signal [1]: 4.79 z-score
binding signal [2]: 4.07 z-score
binding signal (GST-Co-NF-kB): 3.82 z-score
binding signal (GST-Dm-Relish): 7.83 z-score
binding signal (GST-Aq-NF-kB): 5.56 z-score
binding signal (GST-Hu-p50): 3.28 z-score

CCGATTAACATCAGGGAAGTTTATGATGTTAATCGGGTCTTGATTCGCTTGACGCTGCTG
binding signal (GST-Ap-NF-kB RHD): 4.29 z-score
binding signal [1]: 4.93 z-score
binding signal [2]: 4.78 z-score
binding signal (GST-Co-NF-kB): 2.58 z-score
binding signal (GST-Dm-Relish): 3.35 z-score
binding signal (GST-Aq-NF-kB): 5.26 z-score
binding signal (GST-Hu-p50): 3.73 z-score

CCGATTAACATCAGGGGATTTCATGATGTTAATCGGGTCTTGATTCGCTTGACGCTGCTG
binding signal (GST-Ap-NF-kB RHD): 9.36 z-score
binding signal [1]: 9.75 z-score
binding signal [2]: 10.8 z-score
binding signal (GST-Co-NF-kB): 3.46 z-score
binding signal (GST-Dm-Relish): 8.36 z-score
binding signal (GST-Aq-NF-kB): 6.85 z-score
binding signal (GST-Hu-p50): 7.42 z-score

CCGATTAACATCAGGATTTCCCATGATGTTAATCGGGTCTTGATTCGCTTGACGCTGCTG
binding signal (GST-Ap-NF-kB RHD): 3.95 z-score
binding signal [1]: 5.23 z-score
binding signal [2]: 4.48 z-score
binding signal (GST-Co-NF-kB): 3.18 z-score
binding signal (GST-Dm-Relish): 5.84 z-score
binding signal (GST-Aq-NF-kB): 5.27 z-score
binding signal (GST-Hu-p50): 3.73 z-score

CCGATTAACATCAAATGTCCCCCTGATGTTAATCGGGTCTTGATTCGCTTGACGCTGCTG
binding signal (GST-Ap-NF-kB RHD): 6.37 z-score
binding signal [1]: 5.25 z-score
binding signal [2]: 5.66 z-score
binding signal (GST-Co-NF-kB): 7.6 z-score
binding signal (GST-Dm-Relish): 5.11 z-score
binding signal (GST-Aq-NF-kB): 5.64 z-score
binding signal (GST-Hu-p50): 4.71 z-score

CCGATTAACATCACGGTTTCCCCTGATGTTAATCGGGTCTTGATTCGCTTGACGCTGCTG
binding signal (GST-Ap-NF-kB RHD): 7.03 z-score
binding signal [1]: 7.64 z-score
binding signal [2]: 9.99 z-score
binding signal (GST-Co-NF-kB): 7.67 z-score
binding signal (GST-Dm-Relish): 5.09 z-score
binding signal (GST-Aq-NF-kB): 5.42 z-score
binding signal (GST-Hu-p50): 5.88 z-score

CCGATTAACATCAAAAATACCCCTGATGTTAATCGGGTCTTGATTCGCTTGACGCTGCTG
binding signal (GST-Ap-NF-kB RHD): 7.44 z-score
binding signal [1]: 8.45 z-score
binding signal [2]: 7.96 z-score
binding signal (GST-Co-NF-kB): 6.5 z-score
binding signal (GST-Dm-Relish): 7.71 z-score
binding signal (GST-Aq-NF-kB): 7.5 z-score
binding signal (GST-Hu-p50): 6.44 z-score

CCGATTAACATCAAATTCCCAACTGATGTTAATCGGGTCTTGATTCGCTTGACGCTGCTG
binding signal (GST-Ap-NF-kB RHD): 2.17 z-score
binding signal [1]: 3.56 z-score
binding signal [2]: 3.7 z-score
binding signal (GST-Co-NF-kB): 2.15 z-score
binding signal (GST-Dm-Relish): 3.39 z-score
binding signal (GST-Aq-NF-kB): 2.22 z-score
binding signal (GST-Hu-p50): 2.66 z-score

CCGATTAACATCAGGGGGATCTATGATGTTAATCGGGTCTTGATTCGCTTGACGCTGCTG
binding signal (GST-Ap-NF-kB RHD): 6.31 z-score
binding signal [1]: 5.52 z-score
binding signal [2]: 6.98 z-score
binding signal (GST-Co-NF-kB): 4.28 z-score
binding signal (GST-Dm-Relish): 5.1 z-score
binding signal (GST-Aq-NF-kB): 4.5 z-score
binding signal (GST-Hu-p50): 5.83 z-score
